Source: PubChem BioAssay (EPA / NIEHS)
Records with an inconclusive call do not appear. Activity calls are given as the source filed them. The calls were made as follows, unless noted: active = hit-call score of the fitted dose curve at least 0.9, where 1 is the maximum; inactive = score below 0.9.

Experiments:
[1] = read-out: Transforming Growth Factor (TGFB1), TGFB1 (gene 7040); test: LTEA_HepaRG_TGFB1: Life Technologies and Expression Analysis (LTEA) Assay for Transforming Growth Factor (TGFB1) Transporter using HepaRG (AID 2283533); conditions: mRNA level, 48 h; actives raise or lower the signal
How it was run: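 Expression change of TGFB1 in human HepaRG cells is measured after a 48 h chemical exposure, up to 100 uM in 0.5% DMSO vehicle. Curves are fitted in both directions relative to the DMSO baseline.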

[2] = read-out: TIMP1, TIMP1 (gene 7076); test: LTEA_HepaRG_TIMP1: Life Technologies and Expression Analysis (LTEA) Assay for TIMP1 using HepaRG (AID 2283534); conditions: mRNA level, 48 h; actives raise or lower the signal
How it was run: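 We dosed human liver HepaRG cultures for 48 hours with up to 100 uM test chemical and measured TIMP1 expression by qRT-PCR. Activity in either direction is fitted relative to the 0.5% DMSO vehicle.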

[3] = read-out: Tumor necrosis factor receptor 1 (TNFRSF1A), TNFRSF1A (gene 7132); test: LTEA_HepaRG_TNFRSF1A: Life Technologies and Expression Analysis (LTEA) Assay for Tumor necrosis factor receptor 1 (TNFRSF1A) using HepaRG (AID 2283535); conditions: mRNA level, 48 h; actives raise or lower the signal
How it was run: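 Expression of TNFRSF1A in human HepaRG liver cells was measured by qRT-PCR 48 h after chemical dosing (maximum 100 uM). Bidirectional curve fitting used 0.5% DMSO as baseline.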

[4] = read-out: Thyroid Hormone Responsive (THRSP), THRSP (gene 7069); test: LTEA_HepaRG_THRSP: Life Technologies and Expression Analysis (LTEA) Assay for Thyroid Hormone Responsive (THRSP) using HepaRG (AID 2283536); conditions: mRNA level, 48 h; actives raise or lower the signal
How it was run: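 qRT-PCR read-out (Fluidigm TaqMan), housekeeping-normalized (ACTB/GAPDH/POLR2A). HepaRG, 48 h chemical exposure, 8-pt half-log series from 100 uM in 0.5% DMSO, duplicates. Bidirectional curve fit vs 0.5% DMSO baseline.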

[5] = read-out: Cellular tumor antigen p53 (Homo sapiens) (UniProt P04637); test: LTEA_HepaRG_TP53: Life Technologies and Expression Analysis (LTEA) Assay for Tumor Protein P53 (TP53) using HepaRG (AID 2283537); conditions: mRNA level, 48 h; actives raise or lower the signal
How it was run: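 HepaRG, 48 h exposure, top 100 uM, half-log 8-point, 0.5% DMSO vehicle, duplicates. Read: TP53 mRNA by TaqMan qRT-PCR, normalised to ACTB/GAPDH/POLR2A; bidirectional fit vs DMSO.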

[6] = read-out: UDP glucuronosyltransferase (UGT1A1), UGT1A1 (gene 54658); test: LTEA_HepaRG_UGT1A1: Life Technologies and Expression Analysis (LTEA) Assay for UDP glucuronosyltransferase (UGT1A1) using HepaRG (AID 2283538); conditions: mRNA level, 48 h; actives raise or lower the signal
How it was run: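 HepaRG, 48 h chemical exposure (top 100 uM, half-log 8-pt, 0.5% DMSO vehicle), duplicate wells; qRT-PCR (TaqMan, Fluidigm array) for UGT1A1 mRNA, housekeeping-normalized; bidirectional curve fit vs DMSO baseline.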

[7] = read-out: UDP glucuronosyltransferase (UGT1A6), UGT1A6 (gene 54578); test: LTEA_HepaRG_UGT1A6: Life Technologies and Expression Analysis (LTEA) Assay for UDP glucuronosyltransferase (UGT1A6) using HepaRG (AID 2283539); conditions: mRNA level, 48 h; actives raise or lower the signal
How it was run: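 Endpoint is UGT1A6 transcript induction or loss in a human liver cell line, quantified by TaqMan qRT-PCR 48 h after dosing. Concentrations ran from 100 uM downward in half-log steps in 0.5% DMSO; activity was fitted in both directions versus vehicle.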

[8] = LTEA_HepaRG_LDH_cytotoxicity: Cytotoxicity Assessment in the Life Technologies and Expression Analysis (LTEA) Assay (AID 2283563; active = hit-call score of the fitted dose curve at least 0.9, where 1 is the maximum;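 as to AC50: LDH activity released into spent culture medium as a marker of cell death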)
How it was run: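 Human HepaRG hepatic cells are treated with test chemicals for 48 h at up to 100 uM in 0.5% DMSO. Cytotoxicity is scored from medium LDH against the vehicle control.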

[9] = ATG_XTT_Cytotoxicity: Cytotoxicity Assessment in the Attagene TRANS-FACTORIAL HepG2 Assay (AID 2283584; active = hit-call score of the fitted dose curve at least 0.9, where 1 is the maximum;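 as to AC50: XTT signal for cell number as viability in transfected HepG2 cells; cells exposed to compound for 24 h before reading; active means loss of viability signal versus DMSO baseline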)
How it was run: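 Transfect HepG2 with GAL4-UAS reporter units, dose compound, incubate 24 h, then measure viable cell number by XTT. Fit concentration response against DMSO baseline.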

[10] = read-out: X-box binding protein 1 (XBP1), XBP1 (gene 7494); test: LTEA_HepaRG_XBP1: Life Technologies and Expression Analysis (LTEA) Assay for X-box binding protein 1 (XBP1) using HepaRG (AID 2283540); conditions: mRNA level, 48 h; actives raise or lower the signal
How it was run: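 Human HepaRG monolayers receive test chemical for 48 h across an eight-point half-log series starting at 100 uM. XBP1 mRNA gain or loss is scored against DMSO by qRT-PCR.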

Measured: AC50

Cellular tumor antigen p53 (Homo sapiens), sequence (P04637 whole entry, looked up): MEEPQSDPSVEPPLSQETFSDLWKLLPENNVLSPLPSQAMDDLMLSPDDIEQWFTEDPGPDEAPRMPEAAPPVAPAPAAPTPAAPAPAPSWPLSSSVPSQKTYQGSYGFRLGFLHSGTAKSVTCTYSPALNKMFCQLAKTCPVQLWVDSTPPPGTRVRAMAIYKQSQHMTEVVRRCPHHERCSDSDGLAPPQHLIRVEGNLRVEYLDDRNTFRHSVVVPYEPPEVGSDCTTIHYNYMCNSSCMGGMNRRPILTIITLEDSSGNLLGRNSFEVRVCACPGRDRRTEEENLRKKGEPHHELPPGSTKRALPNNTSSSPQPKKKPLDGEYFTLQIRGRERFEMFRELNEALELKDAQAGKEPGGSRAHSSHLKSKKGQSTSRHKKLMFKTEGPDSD

O=C1CCC(N2C(=O)c3ccccc3C2=O)C(=O)N1 (stereo not given)
not listed: [10]
inactive: all other assays above

CC(=O)OC[C@H]1O[C@@](COC(C)=O)(O[C@H]2O[C@H](COC(C)=O)[C@@H](OC(C)=O)[C@H](OC(C)=O)[C@H]2OC(C)=O)[C@@H](OC(C)=O)[C@@H]1OC(C)=O
not listed: [10]
inactive: all other assays above

C1=CCCC=CCCC=CCC1
not listed: [3]
inactive: all other assays above

CC(C)=CCC/C(C)=C\CO
not listed: [10]
inactive: all other assays above

O=C(OC[C@H]1O[C@@H](OC(=O)c2cc(O)c(O)c(OC(=O)c3cc(O)c(O)c(O)c3)c2)[C@H](OC(=O)c2cc(O)c(O)c(OC(=O)c3cc(O)c(O)c(O)c3)c2)[C@@H](OC(=O)c2cc(O)c(O)c(OC(=O)c3cc(O)c(O)c(O)c3)c2)[C@@H]1OC(=O)c1cc(O)c(O)c(OC(=O)c2cc(O)c(O)c(O)c2)c1)c1cc(O)c(O)c(OC(=O)c2cc(O)c(O)c(O)c2)c1
inactive: [3] | [8] | [9]
active: [1] 2.96 µM | [2] 15.2 µM | [4] 6.1 µM | [5] 4.95 µM | [6] 4.66 µM | [7] 5.4 µM

Nc1nc2ncc(CNc3ccc(C(=O)N[C@@H](CCC(=O)O)C(=O)O)cc3)nc2c(=O)[nH]1
not listed: [10]
inactive: all other assays above

CC(C)(O)c1coc(S(=O)(=O)NC(=O)Nc2c3c(cc4c2CCC4)CCC3)c1
active: [6] 21.5 µM
not listed: [9] | [10]
inactive: all other assays above

NC(=O)NO
not listed: [3]
inactive: all other assays above

CCn1nc(Cc2ccccc2)cc1C1CCN(C[C@H]2C[C@H](N(C)[C@@H](C(=O)O)C(C)C)C[C@@H]2c2cccc(F)c2)CC1
active: [1] 73.3 µM
not listed: [9] | [10]
inactive: all other assays above

CN(C)c1ccc(N=NS(=O)(=O)O)cc1
active: [3] 12.3 µM | [4] 11.1 µM
not listed: [10]
inactive: all other assays above

O=C(O)CCN(C1(C(=O)NO)CCCC1)S(=O)(=O)c1ccc(Oc2ccc(F)cc2)cc1
not listed: [3] | [9]
inactive: all other assays above

CCCCCCCCCCCCCCCO
not listed: [3]
inactive: all other assays above

COCCOCCOCCOC
not listed: [3]
inactive: all other assays above

CCCCCCCCO
not listed: [3] | [9]
inactive: all other assays above

CC(C)=CCCC(C)=CC=O
not listed: [3]
inactive: all other assays above

CCN(C(=O)c1cc(C)cc(OC[C@H](C)Nc2ccncc2)c1)C(C)C
inactive: [1] | [2] | [7] | [10]
active: [4] 6.4 µM | [5] 9.37 µM | [6] 6.7 µM | [8] 49.7 µM

O=C(CCCCCCCCc1cccnc1)N1CCC(C=C(c2ccccc2)c2ccccc2)CC1
inactive: [1]
active: [2] 78.7 µM | [4] 18.8 µM | [5] 22.9 µM | [6] 32.9 µM | [7] 33.6 µM | [10] 30.9 µM | [8] 36.8 µM | [9] 33.8 µM

C[C@](N)(Cc1ccc(O)c(O)c1)C(=O)O
not listed: [3] | [10]
inactive: all other assays above

COc1ccc2sc(C(=O)Nc3nnn[nH]3)c(OC(C)C)c2c1
active: [4] 50 µM | [5] 38.9 µM | [6] 12.9 µM | [7] 50 µM
inactive: [1] | [2] | [8]

CC[C@H]1OC(=O)[C@H](C)[C@@H](O[C@H]2C[C@@](C)(OC)[C@@H](O)[C@H](C)O2)[C@H](C)[C@@H](O[C@@H]2O[C@H](C)C[C@H](N(C)C)[C@H]2O)[C@](C)(O)C[C@@H](C)C(=O)[C@H](C)[C@@H](O)[C@]1(C)O
active: [6] 8.69 µM
not listed: [3] | [10]
inactive: all other assays above

CC(C)c1cccc(C(C)C)c1N1C(=O)c2ccc(O)cc2C1=O
active: [4] 90.2 µM | [6] 10.8 µM
not listed: [3] | [10]
inactive: all other assays above

COC(=O)c1c(Cl)c(Cl)c(C(=O)OC)c(Cl)c1Cl
not listed: [3] | [10]
inactive: all other assays above

O=C(O)c1cc(N=Nc2ccc(S(=O)(=O)Nc3ccccn3)cc2)ccc1O
not listed: [2] | [3]
inactive: all other assays above
